Reference: the supplement of paper PMC11732987, “Enantioselective OTUD7B fragment discovery through chemoproteomics screening and high-throughput optimisation” (Communications Chemistry, 2025)

Tests used:
Assay in all cases: log2 ratio of Biotin-Ahx-Ub-VS probe labelling (fragment/DMSO); higher = less target engagement (more negative = stronger competition), active = hit call of the paper (q ≤ 0.05, log2 ratio ≤ -1)
Conditions in all cases: compound concentration: 200 uM; treatment time: 3 h
USP42 = biological target: T1, USP42 (UniProt Q9H9J4)
T1 sequence (whole entry): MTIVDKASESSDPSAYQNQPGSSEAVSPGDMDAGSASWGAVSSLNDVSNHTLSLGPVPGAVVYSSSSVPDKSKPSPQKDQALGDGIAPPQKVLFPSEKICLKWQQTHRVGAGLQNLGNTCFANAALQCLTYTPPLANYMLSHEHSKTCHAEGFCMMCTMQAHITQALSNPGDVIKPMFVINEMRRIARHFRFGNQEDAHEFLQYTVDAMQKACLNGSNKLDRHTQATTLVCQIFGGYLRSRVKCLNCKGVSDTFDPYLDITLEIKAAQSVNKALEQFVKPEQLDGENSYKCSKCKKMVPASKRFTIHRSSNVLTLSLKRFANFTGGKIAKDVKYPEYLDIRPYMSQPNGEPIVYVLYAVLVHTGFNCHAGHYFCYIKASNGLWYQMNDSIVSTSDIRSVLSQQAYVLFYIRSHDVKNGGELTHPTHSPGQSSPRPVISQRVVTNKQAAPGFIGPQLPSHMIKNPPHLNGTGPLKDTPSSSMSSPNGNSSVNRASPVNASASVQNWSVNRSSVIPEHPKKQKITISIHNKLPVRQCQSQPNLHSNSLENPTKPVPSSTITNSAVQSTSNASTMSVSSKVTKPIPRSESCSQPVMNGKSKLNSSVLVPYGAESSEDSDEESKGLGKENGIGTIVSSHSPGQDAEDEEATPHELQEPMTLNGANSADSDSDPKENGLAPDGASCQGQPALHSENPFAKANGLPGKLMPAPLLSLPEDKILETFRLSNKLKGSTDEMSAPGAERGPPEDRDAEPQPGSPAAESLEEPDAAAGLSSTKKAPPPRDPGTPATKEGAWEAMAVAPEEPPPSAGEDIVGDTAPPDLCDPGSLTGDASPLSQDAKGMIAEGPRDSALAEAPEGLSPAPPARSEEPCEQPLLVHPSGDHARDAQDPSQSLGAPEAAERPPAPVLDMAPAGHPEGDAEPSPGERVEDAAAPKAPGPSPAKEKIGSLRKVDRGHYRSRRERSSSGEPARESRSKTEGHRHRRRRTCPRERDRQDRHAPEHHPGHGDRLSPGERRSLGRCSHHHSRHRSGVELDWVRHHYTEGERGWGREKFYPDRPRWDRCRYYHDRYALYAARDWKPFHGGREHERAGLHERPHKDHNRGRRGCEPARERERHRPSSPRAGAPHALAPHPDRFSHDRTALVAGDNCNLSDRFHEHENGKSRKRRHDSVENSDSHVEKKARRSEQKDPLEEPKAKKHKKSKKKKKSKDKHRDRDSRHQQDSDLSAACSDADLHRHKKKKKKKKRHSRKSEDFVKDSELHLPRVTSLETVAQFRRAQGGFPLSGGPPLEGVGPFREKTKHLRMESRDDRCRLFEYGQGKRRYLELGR
Procedure, shortened: (§1)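 Each value is an average log2 ratio of fragment to vehicle, tested by unpaired t-test. The underlying Spectronaut label-free quantities were global-median-normalised, and only proteins with ≥2 unique peptides were included. Triplicate HEK293T lysate samples (495 µg) were exposed to fragment at 200 µM or vehicle for 3 h, then to Biotin-Ahx-Ub-VS at 0.5 µM final for 1 h, before NeutrAvidin enrichment of labelled DUBs, LysC and trypsin digestion, and diaPASEF LC-MS/MS.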

USP46 = USP46 (UniProt P62068)
Sequence of USP46 (P62068 whole entry): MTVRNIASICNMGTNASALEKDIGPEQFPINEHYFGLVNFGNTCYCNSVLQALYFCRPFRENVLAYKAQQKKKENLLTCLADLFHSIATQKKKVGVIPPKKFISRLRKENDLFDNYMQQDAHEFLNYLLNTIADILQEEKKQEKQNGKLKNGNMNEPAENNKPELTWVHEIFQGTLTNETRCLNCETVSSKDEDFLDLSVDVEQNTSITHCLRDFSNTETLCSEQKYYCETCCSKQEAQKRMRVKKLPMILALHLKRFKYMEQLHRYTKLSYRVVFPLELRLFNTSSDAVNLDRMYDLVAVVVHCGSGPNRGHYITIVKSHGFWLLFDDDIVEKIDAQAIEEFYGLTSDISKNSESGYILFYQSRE
Procedure, shortened: as §1

USP47 = biological target: T2, USP47 (UniProt Q96K76)
T2 sequence (whole entry): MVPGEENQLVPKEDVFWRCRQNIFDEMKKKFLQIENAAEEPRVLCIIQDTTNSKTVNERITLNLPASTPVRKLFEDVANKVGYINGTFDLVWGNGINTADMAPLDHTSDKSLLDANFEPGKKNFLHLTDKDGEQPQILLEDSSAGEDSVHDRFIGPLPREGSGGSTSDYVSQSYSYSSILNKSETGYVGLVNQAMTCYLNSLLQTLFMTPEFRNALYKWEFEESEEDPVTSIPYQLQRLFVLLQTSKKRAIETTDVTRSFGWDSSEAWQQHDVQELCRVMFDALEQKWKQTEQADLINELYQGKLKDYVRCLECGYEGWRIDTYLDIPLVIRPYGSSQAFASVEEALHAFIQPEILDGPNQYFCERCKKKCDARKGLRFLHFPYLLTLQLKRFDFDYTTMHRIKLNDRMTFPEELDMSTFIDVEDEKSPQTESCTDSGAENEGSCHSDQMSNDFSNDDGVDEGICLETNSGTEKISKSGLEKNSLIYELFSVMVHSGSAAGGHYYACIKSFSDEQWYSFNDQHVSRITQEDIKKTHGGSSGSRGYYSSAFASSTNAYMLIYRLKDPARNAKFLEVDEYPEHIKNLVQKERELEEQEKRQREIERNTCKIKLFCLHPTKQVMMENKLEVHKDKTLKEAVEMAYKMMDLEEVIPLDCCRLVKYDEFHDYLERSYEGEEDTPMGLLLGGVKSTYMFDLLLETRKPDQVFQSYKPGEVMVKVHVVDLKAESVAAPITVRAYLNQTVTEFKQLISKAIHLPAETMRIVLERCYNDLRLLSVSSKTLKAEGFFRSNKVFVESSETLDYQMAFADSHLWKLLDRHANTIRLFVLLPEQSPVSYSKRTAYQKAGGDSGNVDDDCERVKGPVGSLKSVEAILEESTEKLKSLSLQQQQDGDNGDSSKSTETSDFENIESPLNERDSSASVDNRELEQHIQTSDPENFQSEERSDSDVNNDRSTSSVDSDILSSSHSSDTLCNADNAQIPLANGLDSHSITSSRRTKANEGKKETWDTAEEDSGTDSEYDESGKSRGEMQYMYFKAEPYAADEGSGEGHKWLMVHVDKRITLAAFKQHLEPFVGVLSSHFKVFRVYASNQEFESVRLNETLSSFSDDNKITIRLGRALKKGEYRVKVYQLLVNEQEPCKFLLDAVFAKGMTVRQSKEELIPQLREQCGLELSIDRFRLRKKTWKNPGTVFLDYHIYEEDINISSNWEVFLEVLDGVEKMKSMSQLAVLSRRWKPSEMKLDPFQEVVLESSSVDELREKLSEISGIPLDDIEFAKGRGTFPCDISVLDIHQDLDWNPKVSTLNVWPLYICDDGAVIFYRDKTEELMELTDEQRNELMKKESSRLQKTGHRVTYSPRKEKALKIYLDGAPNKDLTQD
Procedure, shortened: as §1

USP48 = biological target: T3, USP48 (UniProt Q86UV5)
T3 sequence (whole entry): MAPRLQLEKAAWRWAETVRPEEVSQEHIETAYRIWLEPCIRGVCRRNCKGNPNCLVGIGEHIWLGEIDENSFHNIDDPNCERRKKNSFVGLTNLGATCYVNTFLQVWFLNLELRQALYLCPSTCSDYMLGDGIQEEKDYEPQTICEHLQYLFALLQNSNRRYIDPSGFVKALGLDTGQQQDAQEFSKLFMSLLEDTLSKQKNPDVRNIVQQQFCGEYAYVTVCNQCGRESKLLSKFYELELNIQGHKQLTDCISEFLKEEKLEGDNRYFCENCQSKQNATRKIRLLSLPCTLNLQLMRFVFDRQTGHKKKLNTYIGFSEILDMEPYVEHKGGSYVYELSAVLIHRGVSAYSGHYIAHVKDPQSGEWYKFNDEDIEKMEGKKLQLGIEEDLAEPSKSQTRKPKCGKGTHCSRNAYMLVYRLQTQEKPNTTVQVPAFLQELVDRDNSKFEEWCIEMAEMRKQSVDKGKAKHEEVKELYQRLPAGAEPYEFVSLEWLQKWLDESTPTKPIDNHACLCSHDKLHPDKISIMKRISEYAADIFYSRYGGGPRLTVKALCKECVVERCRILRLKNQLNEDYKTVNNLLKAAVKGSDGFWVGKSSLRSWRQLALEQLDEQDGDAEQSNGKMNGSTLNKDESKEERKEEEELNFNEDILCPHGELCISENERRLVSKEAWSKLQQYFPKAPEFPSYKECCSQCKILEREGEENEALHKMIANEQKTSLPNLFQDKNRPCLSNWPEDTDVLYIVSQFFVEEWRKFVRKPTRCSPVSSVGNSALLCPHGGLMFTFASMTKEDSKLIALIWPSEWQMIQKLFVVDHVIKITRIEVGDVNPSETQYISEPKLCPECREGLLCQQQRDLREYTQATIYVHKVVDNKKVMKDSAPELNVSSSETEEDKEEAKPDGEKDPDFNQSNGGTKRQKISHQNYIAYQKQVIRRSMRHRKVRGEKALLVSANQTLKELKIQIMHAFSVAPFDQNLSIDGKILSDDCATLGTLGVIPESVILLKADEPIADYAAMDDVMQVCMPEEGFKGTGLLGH
Procedure, shortened: as §1

USP5 = biological target: T4, USP5 (UniProt P45974)
T4 sequence (whole entry): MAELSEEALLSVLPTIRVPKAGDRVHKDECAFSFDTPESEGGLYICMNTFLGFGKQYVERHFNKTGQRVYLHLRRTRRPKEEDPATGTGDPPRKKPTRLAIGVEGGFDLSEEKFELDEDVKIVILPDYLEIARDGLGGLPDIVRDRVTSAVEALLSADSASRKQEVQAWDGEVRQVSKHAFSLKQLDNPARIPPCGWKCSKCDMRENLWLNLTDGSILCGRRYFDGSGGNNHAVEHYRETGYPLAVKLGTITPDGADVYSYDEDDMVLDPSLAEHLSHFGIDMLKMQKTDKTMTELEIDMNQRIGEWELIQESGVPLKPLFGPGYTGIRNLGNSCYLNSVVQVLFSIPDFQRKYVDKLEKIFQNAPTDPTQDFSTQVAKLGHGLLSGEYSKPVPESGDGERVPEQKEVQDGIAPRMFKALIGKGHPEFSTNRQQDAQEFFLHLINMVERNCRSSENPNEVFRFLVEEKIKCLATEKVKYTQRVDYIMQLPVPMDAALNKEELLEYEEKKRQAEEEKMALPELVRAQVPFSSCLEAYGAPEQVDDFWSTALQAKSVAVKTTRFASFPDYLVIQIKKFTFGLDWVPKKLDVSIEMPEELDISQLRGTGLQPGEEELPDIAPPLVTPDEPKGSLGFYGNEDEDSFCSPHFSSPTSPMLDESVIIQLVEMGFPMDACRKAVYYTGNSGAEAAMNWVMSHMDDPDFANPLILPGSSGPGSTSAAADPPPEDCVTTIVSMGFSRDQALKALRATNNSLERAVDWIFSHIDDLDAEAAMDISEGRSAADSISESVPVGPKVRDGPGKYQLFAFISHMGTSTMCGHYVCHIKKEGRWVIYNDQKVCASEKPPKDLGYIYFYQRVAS
Procedure, shortened: as §1

USP54 = USP54 (UniProt Q70EL1)
Procedure, shortened: as §1

USP7 = USP7 (UniProt Q93009)
Sequence of USP7 (Q93009 whole entry, looked up): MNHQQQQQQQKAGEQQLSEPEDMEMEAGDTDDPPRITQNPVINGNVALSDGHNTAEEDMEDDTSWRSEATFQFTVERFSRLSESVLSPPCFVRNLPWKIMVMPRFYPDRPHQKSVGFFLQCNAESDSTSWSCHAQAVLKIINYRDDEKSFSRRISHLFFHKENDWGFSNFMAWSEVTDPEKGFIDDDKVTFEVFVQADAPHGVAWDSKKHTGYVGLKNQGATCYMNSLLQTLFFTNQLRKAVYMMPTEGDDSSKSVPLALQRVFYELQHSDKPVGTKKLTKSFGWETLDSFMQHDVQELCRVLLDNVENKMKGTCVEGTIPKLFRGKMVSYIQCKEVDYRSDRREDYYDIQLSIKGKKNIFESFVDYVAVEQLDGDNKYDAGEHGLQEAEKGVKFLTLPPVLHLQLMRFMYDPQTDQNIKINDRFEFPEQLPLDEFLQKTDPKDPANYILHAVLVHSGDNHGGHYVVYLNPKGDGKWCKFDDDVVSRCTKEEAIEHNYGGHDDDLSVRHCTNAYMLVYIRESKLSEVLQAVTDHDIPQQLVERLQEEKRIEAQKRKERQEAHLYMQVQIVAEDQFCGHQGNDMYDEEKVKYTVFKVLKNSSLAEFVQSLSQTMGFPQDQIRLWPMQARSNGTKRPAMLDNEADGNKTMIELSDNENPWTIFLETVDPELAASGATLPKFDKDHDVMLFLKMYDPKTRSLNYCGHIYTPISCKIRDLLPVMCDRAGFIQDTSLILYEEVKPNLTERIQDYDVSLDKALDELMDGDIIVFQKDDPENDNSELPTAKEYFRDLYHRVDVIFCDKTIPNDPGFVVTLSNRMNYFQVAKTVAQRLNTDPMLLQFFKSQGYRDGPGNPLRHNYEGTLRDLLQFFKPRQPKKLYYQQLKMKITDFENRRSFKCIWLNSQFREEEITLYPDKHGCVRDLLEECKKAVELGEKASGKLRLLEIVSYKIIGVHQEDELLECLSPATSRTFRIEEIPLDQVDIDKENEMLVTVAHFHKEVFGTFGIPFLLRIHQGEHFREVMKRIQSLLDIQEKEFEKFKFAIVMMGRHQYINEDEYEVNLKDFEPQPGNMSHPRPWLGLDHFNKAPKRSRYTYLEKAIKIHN
Procedure, shortened: as §1

USP8 = biological target: T5, USP8 (UniProt P40818)
T5 sequence (whole entry): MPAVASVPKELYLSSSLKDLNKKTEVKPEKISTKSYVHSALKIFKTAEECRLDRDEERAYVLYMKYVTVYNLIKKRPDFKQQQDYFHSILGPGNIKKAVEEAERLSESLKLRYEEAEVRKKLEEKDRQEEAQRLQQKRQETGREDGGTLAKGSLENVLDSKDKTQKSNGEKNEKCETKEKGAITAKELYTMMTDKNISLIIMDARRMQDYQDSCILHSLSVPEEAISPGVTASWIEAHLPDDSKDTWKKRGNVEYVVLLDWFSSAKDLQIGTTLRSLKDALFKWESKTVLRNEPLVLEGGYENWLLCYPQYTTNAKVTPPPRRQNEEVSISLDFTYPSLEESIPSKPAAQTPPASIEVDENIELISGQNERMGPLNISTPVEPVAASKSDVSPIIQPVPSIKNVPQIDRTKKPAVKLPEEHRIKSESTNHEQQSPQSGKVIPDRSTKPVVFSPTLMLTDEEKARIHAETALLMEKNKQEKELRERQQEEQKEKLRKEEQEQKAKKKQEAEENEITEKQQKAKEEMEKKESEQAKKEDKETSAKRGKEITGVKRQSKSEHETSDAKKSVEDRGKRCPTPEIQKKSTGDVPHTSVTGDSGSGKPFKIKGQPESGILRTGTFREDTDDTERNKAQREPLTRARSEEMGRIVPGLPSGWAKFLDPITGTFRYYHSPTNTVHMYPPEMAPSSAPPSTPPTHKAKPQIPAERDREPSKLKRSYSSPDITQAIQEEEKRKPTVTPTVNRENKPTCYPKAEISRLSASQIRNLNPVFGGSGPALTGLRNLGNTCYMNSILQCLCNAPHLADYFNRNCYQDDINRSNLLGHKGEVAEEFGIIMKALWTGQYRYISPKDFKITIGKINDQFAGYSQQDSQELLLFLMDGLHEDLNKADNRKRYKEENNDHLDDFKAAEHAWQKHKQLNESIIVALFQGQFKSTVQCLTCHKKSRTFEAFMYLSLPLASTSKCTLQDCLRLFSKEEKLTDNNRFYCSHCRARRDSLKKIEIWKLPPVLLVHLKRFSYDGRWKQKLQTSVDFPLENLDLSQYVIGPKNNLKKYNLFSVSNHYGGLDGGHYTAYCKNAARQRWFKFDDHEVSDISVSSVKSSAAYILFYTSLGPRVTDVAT
Procedure, shortened: as §1

USP9X = USP9X (UniProt Q93008)
Sequence of USP9X (Q93008 whole entry): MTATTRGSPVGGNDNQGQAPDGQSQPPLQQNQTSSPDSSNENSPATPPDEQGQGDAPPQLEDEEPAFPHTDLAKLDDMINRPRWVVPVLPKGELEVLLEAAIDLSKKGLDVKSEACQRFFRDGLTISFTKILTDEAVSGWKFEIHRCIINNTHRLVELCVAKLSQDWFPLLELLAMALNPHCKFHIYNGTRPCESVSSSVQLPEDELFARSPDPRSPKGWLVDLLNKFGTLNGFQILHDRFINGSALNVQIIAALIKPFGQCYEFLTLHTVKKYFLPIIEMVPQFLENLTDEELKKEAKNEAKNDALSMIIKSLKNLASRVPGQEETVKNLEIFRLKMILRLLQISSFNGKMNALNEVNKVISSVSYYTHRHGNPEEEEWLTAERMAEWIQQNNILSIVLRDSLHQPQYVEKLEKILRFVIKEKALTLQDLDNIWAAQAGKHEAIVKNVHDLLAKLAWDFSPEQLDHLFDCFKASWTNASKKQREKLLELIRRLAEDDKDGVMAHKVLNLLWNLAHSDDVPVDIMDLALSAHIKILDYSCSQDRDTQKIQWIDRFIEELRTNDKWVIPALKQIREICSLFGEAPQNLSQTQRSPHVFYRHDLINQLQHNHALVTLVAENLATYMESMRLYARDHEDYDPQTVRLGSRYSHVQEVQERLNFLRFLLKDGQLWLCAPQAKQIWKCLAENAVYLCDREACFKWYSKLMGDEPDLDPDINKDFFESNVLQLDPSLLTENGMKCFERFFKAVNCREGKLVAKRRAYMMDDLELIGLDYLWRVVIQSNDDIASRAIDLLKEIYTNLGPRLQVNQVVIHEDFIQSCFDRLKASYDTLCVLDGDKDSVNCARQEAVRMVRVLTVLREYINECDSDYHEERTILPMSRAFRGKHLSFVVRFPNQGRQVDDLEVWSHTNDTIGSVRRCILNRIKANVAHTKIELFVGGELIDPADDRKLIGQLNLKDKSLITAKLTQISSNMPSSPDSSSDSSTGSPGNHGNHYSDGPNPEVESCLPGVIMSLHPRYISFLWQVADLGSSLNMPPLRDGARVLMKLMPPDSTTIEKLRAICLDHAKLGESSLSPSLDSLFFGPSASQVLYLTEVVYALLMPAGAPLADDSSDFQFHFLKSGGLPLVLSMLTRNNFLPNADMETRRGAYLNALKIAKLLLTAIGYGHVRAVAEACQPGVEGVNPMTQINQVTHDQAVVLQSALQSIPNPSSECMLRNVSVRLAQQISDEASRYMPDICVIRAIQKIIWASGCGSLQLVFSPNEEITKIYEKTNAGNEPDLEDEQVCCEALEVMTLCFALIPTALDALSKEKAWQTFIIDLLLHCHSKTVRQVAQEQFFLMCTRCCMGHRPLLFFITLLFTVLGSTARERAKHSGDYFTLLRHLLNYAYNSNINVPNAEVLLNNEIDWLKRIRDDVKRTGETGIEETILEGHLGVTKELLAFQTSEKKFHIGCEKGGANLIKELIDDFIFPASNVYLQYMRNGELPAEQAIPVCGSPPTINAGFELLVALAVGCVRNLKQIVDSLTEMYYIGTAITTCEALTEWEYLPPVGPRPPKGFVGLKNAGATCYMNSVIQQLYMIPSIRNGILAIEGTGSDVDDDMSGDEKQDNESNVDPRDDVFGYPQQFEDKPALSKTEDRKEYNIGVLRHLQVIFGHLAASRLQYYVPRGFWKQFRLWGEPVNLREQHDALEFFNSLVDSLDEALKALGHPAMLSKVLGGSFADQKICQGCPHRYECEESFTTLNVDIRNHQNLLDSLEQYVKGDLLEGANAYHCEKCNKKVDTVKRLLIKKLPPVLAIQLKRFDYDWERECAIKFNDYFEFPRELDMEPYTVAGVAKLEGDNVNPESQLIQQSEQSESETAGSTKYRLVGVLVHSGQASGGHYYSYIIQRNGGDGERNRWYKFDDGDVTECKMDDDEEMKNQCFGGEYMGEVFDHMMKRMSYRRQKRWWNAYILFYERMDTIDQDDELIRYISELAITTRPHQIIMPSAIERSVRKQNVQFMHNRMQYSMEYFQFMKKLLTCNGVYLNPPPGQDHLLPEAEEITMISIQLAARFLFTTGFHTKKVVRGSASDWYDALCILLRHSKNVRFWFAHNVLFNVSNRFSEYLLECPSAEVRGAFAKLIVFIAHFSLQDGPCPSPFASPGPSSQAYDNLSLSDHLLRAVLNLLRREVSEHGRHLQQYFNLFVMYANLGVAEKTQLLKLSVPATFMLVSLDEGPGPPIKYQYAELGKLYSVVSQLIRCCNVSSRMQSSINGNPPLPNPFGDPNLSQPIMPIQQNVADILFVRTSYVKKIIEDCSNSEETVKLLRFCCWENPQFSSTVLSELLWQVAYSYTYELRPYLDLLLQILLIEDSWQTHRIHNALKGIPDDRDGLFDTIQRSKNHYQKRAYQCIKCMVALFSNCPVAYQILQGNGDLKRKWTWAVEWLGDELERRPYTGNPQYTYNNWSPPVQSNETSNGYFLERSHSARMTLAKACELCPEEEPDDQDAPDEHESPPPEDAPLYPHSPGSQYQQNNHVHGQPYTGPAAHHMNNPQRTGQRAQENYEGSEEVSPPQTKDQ
Procedure, shortened: as §1

UniProt O00487 = biological target: UniProt O00487
Sequence of UniProt O00487 (O00487 whole entry): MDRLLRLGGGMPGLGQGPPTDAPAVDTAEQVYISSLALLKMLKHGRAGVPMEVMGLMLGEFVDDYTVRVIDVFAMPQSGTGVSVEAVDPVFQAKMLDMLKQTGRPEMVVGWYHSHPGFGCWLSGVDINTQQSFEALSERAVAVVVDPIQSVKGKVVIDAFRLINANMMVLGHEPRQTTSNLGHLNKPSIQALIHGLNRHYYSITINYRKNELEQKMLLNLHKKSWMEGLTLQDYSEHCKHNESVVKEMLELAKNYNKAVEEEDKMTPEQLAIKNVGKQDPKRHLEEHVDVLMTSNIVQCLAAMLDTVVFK
Procedure, shortened: as §1

Measured: log2 ratio of Biotin-Ahx-Ub-VS probe labelling

Cl.O=C(CN1CCN(C(=O)CCl)CC1)Nc1ccc(F)cc1
inactive: USP42 0.733 | USP46 0.0462 | USP47 -0.158 | USP48 -0.321 | USP5 0.365 | USP54 0.194 | USP7 -0.291 | USP8 0.234 | USP9X 0.0748 | UniProt O00487 -0.0621
